Assay outcomes: PubChem BioAssay, several laboratories
Sampled rows, rich in hits. Any-hit rate of the full collection: about 2.3%.
SENP8 block-1 – SENP8 protease inhibition; purified SENP8, Z-RLRGG-aminoluciferin cleavage, luminescence; inhibition, % at 10 µM; 330,000 tested, 1.2% active; in the data active = inhibition above about 50%
Target sequence (Q96LD8 whole entry, looked up): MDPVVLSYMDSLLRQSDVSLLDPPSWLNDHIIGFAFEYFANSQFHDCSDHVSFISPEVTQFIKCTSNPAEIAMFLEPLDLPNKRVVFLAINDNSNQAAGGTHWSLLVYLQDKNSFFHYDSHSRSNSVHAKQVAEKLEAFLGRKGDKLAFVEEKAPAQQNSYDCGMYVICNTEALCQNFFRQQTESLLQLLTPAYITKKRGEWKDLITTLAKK
LGR2 inh – blocks bursicon-induced cAMP signaling via Drosophila LGR2; HEK293 LGR2, CRE-luciferase, bursicon-stimulated, 4 h; inhibition, % at 9.99 µM; 380,000 tested, 0.35% active;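 active = drop in luminescence signal, shown as inhibition above about 50% in the replicate tests, limit read from the data, passing the limit was not always enough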;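 also: agonist challenge used bursicon conditioned medium at about half maximal strength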
SENP7 block – SENP7 protease inhibition; Q9BQF6; recombinant SENP7, Z-RLRGG-aminoluciferin luminescence, 40 min; inhibition, % at 5 µM; 330,000 tested, 1.5% active; AID 434973;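 active = inhibition above about 50% at the single test dose, limit read from the data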;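 also: plate controls were DMSO with enzyme for no effect and no enzyme buffer wells for full effect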
Target sequence (Q9BQF6 706-1050 limits assumed): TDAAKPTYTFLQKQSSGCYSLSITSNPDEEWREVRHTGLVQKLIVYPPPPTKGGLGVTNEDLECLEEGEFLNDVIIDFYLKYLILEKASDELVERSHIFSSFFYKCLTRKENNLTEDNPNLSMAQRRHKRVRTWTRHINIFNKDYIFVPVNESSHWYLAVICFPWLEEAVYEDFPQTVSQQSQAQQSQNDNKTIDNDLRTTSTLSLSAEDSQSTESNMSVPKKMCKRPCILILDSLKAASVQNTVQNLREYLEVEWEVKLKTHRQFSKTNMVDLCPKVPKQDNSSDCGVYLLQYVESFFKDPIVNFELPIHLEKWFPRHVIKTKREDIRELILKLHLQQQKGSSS
SENP8 block-2 – blocks human SENP8 cleavage of Nedd8 substrate; inhibition, % at 20 µM; AID 602440; 360,000 tested, 0.64% active; recombinant SENP8, Nedd8 substrate fluorescence; in the data active = inhibition mostly above about 40%, no sharp cut-off; inactive = mostly below about 27%
HSP90 inh – HSP90 refolding inhibition in rabbit reticulocyte lysate; luciferase refolding luminescence, 3 h; inhibition, % at 5.6 µM; 290,000 tested, 0.91% active;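 active = inhibition above the screen-wide mean plus 3 SD, computed separately per campaign, cut at about 16% in these data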;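 also: 0% = DMSO wells and 100% = 60 µM geldanamycin wells; inhibitors lower the luminescence because luciferase stays unfolded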
SENP6 inh – SENP6 protease inhibition. 330,000 tested, 1.8% active. Q9GZR1. inhibition, % at 10 µM. AID 2599. Recombinant SENP6 catalytic domain, aminoluciferin luminescence;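 active = inhibition above about 50% at the single tested dose, limit read from the data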;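 also: plate controls were DMSO wells with enzyme for no effect and DMSO wells lacking enzyme for full effect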
SENP8 conf – SENP8 (human) inhibition, single concentration confirmation; shares compounds with SENP8 block-2; purified SENP8, Nedd8-AMC/pro-Nedd8 cleavage fluorescence, 30 min; inhibition, % at 25 µM; 1,400 tested, 15% active; in the data active = inhibition mostly above about 39%, no sharp cut-off; inactive = mostly below about 34%
* marks the source's active call; other numbers are inactive results.

Screening O=c1[nH]c(-c2ccccn2)cc2ccccc12 returned SENP8 block-1 -3, LGR2 inh -71, SENP7 block 0, SENP8 block-2 -417, HSP90 inh -1 and SENP6 inh 5.
COc1cccc(NC(=O)N[C@H]2CC[C@H](CC(=O)NCc3ccccn3)O[C@@H]2CO)c1 was read as LGR2 inh 18.
For C[C@@H]1CN([C@@H](C)CO)C(=O)Cc2cc(NC(=O)CCC(F)(F)F)ccc2O[C@H]1CN(C)C(=O)Nc1ccc2c(c1)OCO2 the results were LGR2 inh 14.
For COc1ccc(OC)c(S(=O)(=O)NCCCn2ccnc2)c1 the results were SENP8 block-1 -8, LGR2 inh 12, SENP7 block -3, SENP8 block-2 13, HSP90 inh -3 and SENP6 inh 0.
`CO/N=C(/c1nonc1N)N1CCN(c2ccc([N+](=O)[O-])cc2)CC1` gave SENP8 block-1 2, SENP7 block 5, SENP8 block-2 41*, HSP90 inh 0, SENP6 inh -3 and SENP8 conf 0.
O=C(Nc1ccc(O)cc1C(=O)O)c1ccc2c(c1)C(=O)N(Cc1ccco1)C2=O was read as SENP8 block-1 0, LGR2 inh -10, SENP7 block -2, SENP8 block-2 18, HSP90 inh -3 and SENP6 inh -11.
For O=C(NCc1cccs1)C1CCCN1C(=O)Nc1ccc(F)cc1 (stereo not drawn) the results were SENP8 block-1 1, LGR2 inh -7, SENP7 block 9, SENP8 block-2 41*, HSP90 inh -1, SENP6 inh -13 and SENP8 conf 13.
Screening Cc1cccc(NC(=O)CCS(=O)(=O)c2cccc3nsnc23)c1C returned SENP8 block-1 6, SENP7 block 6, SENP8 block-2 41*, HSP90 inh -2, SENP6 inh -10 and SENP8 conf 15.
`O=C(OCC(=O)N1CCCC1)c1cccs1` gave SENP8 block-1 -3, SENP7 block 4, SENP8 block-2 48*, HSP90 inh -2, SENP6 inh -2 and SENP8 conf 19.
For Clc1ccccc1C1Nc2cccc3cccc(c23)N1 the results were SENP8 block-1 -1, SENP7 block 0, SENP8 block-2 -70, HSP90 inh 4 and SENP6 inh 18.
For CCCC#Cc1ccc2c(c1)O[C@@H](CN(C)CC1CCCC1)[C@H](C)CN([C@H](C)CO)S2(=O)=O the results were LGR2 inh 13.
O=C(Nc1cccc(Cl)c1)c1ccc(NCC2CCCO2)c([N+](=O)[O-])c1 (stereo not drawn) was read as SENP8 block-1 5, LGR2 inh -28, SENP7 block -7, SENP8 block-2 44*, HSP90 inh 2, SENP6 inh -11 and SENP8 conf 13.
For Cc1ccc(NCC(=O)N=Nc2c(O)[nH]c3ccc([N+](=O)[O-])cc23)cc1 the results were SENP8 block-1 -4, LGR2 inh -71, SENP7 block 21, HSP90 inh 1 and SENP6 inh 12.
Screening CCCNC(=O)C[C@H]1CC[C@@H]2[C@H](COC[C@@H](O)CN2C(=O)c2cc(Cl)cc(Cl)c2)O1 returned LGR2 inh 3.
Cc1cc(C)c(C(=O)/C=C/C=C/c2ccccc2)c(=O)[nH]1 was read as SENP8 block-1 -6, LGR2 inh 0, SENP7 block -3, SENP8 block-2 -79, HSP90 inh -5 and SENP6 inh -14.
For COc1ccc(S(=O)(=O)N2CCSC2c2ccc(OC)c(OC)c2)cc1 (stereo not drawn) the results were SENP8 block-1 -6, SENP7 block -3, SENP8 block-2 50*, HSP90 inh -1, SENP6 inh -7 and SENP8 conf 16.
CCCCc1ccc(NC(=S)Nc2ccc(Nc3ccc(OC)cc3)cc2)cc1 was read as SENP8 block-1 -13, LGR2 inh -10, SENP7 block 4, SENP8 block-2 42*, HSP90 inh 2, SENP6 inh -17 and SENP8 conf 22.
`CC(=O)Nc1ccc(NC(=O)c2cc([N+](=O)[O-])cc([N+](=O)[O-])c2)cc1` gave SENP8 block-1 -3, LGR2 inh -6, SENP7 block 0, SENP8 block-2 12, HSP90 inh 4 and SENP6 inh 23.
Screening C[C@H]1CN([C@@H](C)CO)C(=O)c2cc(NS(=O)(=O)c3ccccc3)ccc2O[C@H]1CN(C)S(=O)(=O)c1cccs1 returned LGR2 inh 1.
For Cc1ccc(NCc2ccccc2O)cc1 the results were SENP8 block-1 -6, LGR2 inh -45, SENP7 block 18, SENP8 block-2 15, HSP90 inh -1 and SENP6 inh 19.
O=c1[nH]c(CN2CCCCC2)ccc1O was read as LGR2 inh -3, SENP8 block-2 68* and SENP8 conf 38*.
For Cc1ccc(C(=O)Nc2ccc(OCc3ccccc3)cc2)s1 the results were SENP8 block-1 -11, LGR2 inh -15, SENP7 block 5, SENP8 block-2 13, HSP90 inh -2 and SENP6 inh 0.
COc1ccc(CCN(C)c2ccc(S(=O)(=O)N3CCCC3)cc2[N+](=O)[O-])cc1OC was read as SENP8 block-1 -8, LGR2 inh -10, SENP7 block -5, SENP8 block-2 43*, HSP90 inh -2, SENP6 inh 5 and SENP8 conf 10.
CSCC[C@H](NC(=O)N1CCn2c1nc1ccccc12)C(=O)N[C@H](Cc1ccccc1)C(=O)O was read as SENP8 block-1 1, LGR2 inh 6, SENP7 block 12, SENP8 block-2 49*, HSP90 inh -3, SENP6 inh -1 and SENP8 conf 9.
Screening CCC(=O)N1CC[C@@H]2[C@@H](CO)Nc3ccc(-c4ccc(C(=O)N(C)C)cc4)cc3[C@@H]21 returned LGR2 inh 19.
CSc1nncc(/C(C)=N\Nc2ccccc2)n1 was read as SENP8 block-1 3, LGR2 inh -16, SENP7 block 8, SENP8 block-2 52*, HSP90 inh -2, SENP6 inh 6 and SENP8 conf 17.
For COc1ccc(S(=O)(=O)N2CCOCC2)cc1NC(=O)COC(=O)C1=COCCO1 the results were SENP8 block-1 -4, LGR2 inh 2, SENP7 block -6, SENP8 block-2 41*, HSP90 inh 0, SENP6 inh -12 and SENP8 conf 11.
Cc1[nH]n(-c2ccccc2)c(=O)c1N=Nc1cccc(Cl)c1 was read as SENP8 block-1 -3, LGR2 inh 14, SENP7 block -14, SENP8 block-2 22, HSP90 inh 2 and SENP6 inh -4.
For O=C1/C(=C/c2ccccn2)COc2ccccc21 the results were SENP8 block-1 -7, LGR2 inh 8, SENP7 block -9, SENP8 block-2 -6, HSP90 inh 3 and SENP6 inh -30.
